# Measured values reported in PMC7862700, “An all-to-all approach to the identification of sequence-specific readers for epigenetic DNA modifications on cytosine”.
# Assays:
# Assay in all cases: DAPPL (digital affinity profiling via proximity ligation, sequencing); 10 mM Tris-HCl pH 7.5, 50 mM NaCl, 1 mM DTT, 4% glycerol, room temperature, 30 min; GST-TFs on glutathione beads, 16-mer random dsDNA library, 0.1% formaldehyde crosslink after washing; high values mean tight binding
# Conditions in all cases: protein: recombinant; tags: N-terminal GST; dsDNA, one strand shown
# ELK1 = biological target: T1, ELK1 (Homo sapiens, UniProt P19419 1-428)
# T1 sequence: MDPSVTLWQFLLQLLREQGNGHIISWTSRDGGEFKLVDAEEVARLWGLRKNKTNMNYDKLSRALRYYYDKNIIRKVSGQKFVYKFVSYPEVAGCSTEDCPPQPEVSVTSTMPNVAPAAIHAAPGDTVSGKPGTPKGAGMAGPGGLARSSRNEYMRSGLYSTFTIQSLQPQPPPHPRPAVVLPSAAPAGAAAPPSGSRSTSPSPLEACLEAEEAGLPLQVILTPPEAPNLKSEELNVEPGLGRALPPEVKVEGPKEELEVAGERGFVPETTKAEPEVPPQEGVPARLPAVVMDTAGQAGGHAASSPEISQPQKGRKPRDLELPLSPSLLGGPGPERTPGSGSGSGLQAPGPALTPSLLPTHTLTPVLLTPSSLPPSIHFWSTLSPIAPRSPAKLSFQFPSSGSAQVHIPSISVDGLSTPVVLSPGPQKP
# Summary of the method: (§1)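 Yeast served to express human transcription factors as GST fusions, which were then captured on glutathione beads and labelled with DNA barcodes. Pooled with a tag-only sample, they were incubated with 200 nmole of a 16-mer random double-stranded DNA library for 30 min at room temperature in Tris/NaCl/DTT/glycerol buffer, washed, crosslinked with 0.1% formaldehyde, ligated by proximity, amplified by PCR and sequenced. Dividing each hexamer's read frequency for a factor by its frequency for the tag-only sample gives the binding signal.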
# GABPA = biological target: T2, GABPA (Homo sapiens, UniProt Q06546 1-454)
# T2 sequence: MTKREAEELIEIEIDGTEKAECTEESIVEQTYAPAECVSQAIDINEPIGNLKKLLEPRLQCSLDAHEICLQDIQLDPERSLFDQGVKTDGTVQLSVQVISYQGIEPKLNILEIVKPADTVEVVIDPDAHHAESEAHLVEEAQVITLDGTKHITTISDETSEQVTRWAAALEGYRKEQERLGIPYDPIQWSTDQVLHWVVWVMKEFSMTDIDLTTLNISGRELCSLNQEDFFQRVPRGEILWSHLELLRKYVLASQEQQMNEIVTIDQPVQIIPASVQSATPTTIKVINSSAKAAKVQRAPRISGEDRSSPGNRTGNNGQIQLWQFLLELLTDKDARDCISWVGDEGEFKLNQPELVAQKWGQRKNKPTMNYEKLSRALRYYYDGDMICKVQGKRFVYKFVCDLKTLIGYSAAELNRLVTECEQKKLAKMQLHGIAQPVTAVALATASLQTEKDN
# Summary of the method: as §1
# ERG = biological target: T3, ERG (Homo sapiens, UniProt P11308 1-479)
# T3 sequence: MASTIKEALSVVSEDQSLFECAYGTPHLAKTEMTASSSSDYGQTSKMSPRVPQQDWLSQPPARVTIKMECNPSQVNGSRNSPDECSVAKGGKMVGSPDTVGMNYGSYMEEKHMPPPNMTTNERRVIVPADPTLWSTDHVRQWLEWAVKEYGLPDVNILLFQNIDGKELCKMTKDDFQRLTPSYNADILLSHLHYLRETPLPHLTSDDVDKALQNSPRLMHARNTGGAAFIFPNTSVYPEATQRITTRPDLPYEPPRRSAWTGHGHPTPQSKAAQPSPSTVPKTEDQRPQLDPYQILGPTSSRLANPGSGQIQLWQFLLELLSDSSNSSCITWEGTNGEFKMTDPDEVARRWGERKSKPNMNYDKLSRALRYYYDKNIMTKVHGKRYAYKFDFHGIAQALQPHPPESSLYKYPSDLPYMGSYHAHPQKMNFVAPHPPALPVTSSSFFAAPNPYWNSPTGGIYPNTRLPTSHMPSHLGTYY
# Summary of the method: as §1
# ELF1 = ELF1 (Homo sapiens, UniProt P32519 1-619)
# Summary of the method: as §1
# EHF = biological target: T4, EHF (Homo sapiens, UniProt Q9NZC4 1-300)
# T4 sequence: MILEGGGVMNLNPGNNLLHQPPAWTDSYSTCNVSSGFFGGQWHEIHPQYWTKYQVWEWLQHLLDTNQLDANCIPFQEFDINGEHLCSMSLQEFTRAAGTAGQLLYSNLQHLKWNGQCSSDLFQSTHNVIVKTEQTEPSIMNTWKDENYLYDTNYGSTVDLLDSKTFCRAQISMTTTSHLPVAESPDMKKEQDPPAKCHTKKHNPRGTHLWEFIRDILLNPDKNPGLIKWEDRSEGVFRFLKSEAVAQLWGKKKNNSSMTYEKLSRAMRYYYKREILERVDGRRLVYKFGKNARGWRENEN
# Summary of the method: as §1
# SPIB = SPIB (Homo sapiens, UniProt Q01892 1-262)
# Summary of the method: as §1
# FEV = biological target: T5, FEV (Homo sapiens, UniProt Q99581 1-238)
# T5 sequence: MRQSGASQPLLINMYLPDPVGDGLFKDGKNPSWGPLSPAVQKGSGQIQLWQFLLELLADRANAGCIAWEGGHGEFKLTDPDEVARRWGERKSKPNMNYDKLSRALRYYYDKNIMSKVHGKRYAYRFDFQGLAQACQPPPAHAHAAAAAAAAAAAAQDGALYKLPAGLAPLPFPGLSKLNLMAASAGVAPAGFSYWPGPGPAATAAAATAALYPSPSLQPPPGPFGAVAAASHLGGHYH
# Summary of the method: as §1
# ETV5 = ETV5 (Homo sapiens, UniProt P41161 1-510)
# Summary of the method: as §1
# ELF4 = ELF4 (Homo sapiens, UniProt Q99607 1-663)
# Summary of the method: as §1
# ELK4 = biological target: T6, ELK4 (Homo sapiens, UniProt P28324-2 1-405)
# T6 sequence: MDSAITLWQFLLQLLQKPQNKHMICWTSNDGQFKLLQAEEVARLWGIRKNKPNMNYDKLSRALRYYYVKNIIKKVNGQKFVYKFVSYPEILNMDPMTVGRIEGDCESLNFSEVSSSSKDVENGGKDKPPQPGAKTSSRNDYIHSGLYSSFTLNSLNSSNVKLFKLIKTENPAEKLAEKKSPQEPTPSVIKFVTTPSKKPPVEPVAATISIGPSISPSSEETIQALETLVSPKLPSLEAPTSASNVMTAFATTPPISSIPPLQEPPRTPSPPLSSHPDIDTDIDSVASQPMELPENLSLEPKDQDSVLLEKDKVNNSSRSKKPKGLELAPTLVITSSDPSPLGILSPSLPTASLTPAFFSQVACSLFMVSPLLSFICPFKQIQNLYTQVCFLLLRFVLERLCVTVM
# Summary of the method: as §1
# SPIB, sequence (Q01892 whole entry): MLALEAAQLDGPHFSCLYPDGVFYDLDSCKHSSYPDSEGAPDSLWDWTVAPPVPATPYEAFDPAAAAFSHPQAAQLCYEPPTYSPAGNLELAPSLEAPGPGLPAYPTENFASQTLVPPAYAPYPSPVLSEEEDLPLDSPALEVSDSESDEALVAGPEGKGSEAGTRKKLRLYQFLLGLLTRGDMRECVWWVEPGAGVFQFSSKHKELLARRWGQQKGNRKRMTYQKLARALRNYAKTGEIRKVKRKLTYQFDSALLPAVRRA
# ELF1, sequence (P32519 whole entry): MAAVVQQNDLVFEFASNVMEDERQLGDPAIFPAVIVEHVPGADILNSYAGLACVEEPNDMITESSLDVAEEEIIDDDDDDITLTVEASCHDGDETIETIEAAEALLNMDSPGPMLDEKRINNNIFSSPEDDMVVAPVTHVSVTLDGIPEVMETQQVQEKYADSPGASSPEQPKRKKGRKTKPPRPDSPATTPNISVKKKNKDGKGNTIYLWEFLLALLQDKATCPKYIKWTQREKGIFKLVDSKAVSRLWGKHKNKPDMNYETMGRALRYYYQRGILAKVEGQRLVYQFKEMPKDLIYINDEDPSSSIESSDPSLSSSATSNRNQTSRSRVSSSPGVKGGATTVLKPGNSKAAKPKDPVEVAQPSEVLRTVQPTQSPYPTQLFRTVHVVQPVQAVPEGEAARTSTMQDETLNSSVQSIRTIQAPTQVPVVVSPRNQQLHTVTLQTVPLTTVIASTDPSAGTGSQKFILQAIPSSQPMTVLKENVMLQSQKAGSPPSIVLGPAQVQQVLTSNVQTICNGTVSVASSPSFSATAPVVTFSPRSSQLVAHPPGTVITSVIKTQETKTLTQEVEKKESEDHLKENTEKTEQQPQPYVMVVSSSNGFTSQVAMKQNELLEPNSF
# ETV5, sequence (P41161 whole entry): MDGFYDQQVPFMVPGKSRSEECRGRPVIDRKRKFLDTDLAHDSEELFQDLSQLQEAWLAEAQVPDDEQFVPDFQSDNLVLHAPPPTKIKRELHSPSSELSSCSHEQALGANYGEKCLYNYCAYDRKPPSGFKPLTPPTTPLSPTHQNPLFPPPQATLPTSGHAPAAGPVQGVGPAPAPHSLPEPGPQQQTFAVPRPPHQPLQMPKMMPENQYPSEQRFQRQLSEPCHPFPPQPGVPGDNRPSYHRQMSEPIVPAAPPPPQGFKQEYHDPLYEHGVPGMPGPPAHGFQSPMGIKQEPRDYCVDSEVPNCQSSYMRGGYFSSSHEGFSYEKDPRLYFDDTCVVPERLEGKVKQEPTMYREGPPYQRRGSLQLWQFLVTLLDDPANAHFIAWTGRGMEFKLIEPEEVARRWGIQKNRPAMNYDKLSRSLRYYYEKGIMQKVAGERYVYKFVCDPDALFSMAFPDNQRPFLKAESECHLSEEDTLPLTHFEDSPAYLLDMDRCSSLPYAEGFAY
# ELF4, sequence (Q99607 whole entry): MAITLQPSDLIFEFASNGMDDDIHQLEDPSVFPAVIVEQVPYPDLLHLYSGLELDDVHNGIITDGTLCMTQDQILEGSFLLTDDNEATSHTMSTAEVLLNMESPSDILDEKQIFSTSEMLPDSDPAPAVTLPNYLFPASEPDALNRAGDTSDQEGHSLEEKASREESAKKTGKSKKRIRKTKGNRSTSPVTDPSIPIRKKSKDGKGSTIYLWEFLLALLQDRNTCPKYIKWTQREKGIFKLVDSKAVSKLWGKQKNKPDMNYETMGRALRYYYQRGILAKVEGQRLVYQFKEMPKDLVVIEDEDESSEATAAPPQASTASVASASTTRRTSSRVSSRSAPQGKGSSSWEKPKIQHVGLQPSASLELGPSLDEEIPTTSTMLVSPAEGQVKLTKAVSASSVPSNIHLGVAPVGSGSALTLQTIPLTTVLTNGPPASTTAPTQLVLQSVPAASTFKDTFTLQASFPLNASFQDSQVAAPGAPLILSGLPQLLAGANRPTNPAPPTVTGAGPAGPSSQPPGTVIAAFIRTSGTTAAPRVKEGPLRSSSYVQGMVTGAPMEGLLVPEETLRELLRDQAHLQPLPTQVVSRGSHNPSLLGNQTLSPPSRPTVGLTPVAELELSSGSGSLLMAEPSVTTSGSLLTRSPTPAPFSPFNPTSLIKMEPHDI
sequence,measurement,setting,value
ATGCCA,binding signal,ELK1,"1.06 fold enrichment (6-mer frequency, TF over GST control)"
same,binding signal,GABPA,"1.02 fold enrichment (6-mer frequency, TF over GST control)"
same,binding signal,ERG,"1.04 fold enrichment (6-mer frequency, TF over GST control)"
same,binding signal,ELF1,"1.07 fold enrichment (6-mer frequency, TF over GST control)"
same,binding signal,EHF,"1.05 fold enrichment (6-mer frequency, TF over GST control)"
same,binding signal,SPIB,"1.03 fold enrichment (6-mer frequency, TF over GST control)"
same,binding signal,FEV,"1.04 fold enrichment (6-mer frequency, TF over GST control)"
same,binding signal,ETV5,"1.05 fold enrichment (6-mer frequency, TF over GST control)"
same,binding signal,ELF4,"1.09 fold enrichment (6-mer frequency, TF over GST control)"
same,binding signal,ELK4,"1.02 fold enrichment (6-mer frequency, TF over GST control)"
